PubChem BioAssay (Tox21)
Results filed as inconclusive are left out. Where a call stands in place of a potency, no number is given. Active and inactive are the calls of the source. Calls come from the whole dose curve; as a rule, active = well fitted curve in the direction sought with a large enough effect in the signal ratio in the repeat runs (not every such curve was filed as active); inconclusive = weak or mixed curves, or a change in a side signal; inactive = no such curve, though single readings can be large or run the other way; the % refers to the signal ratio.

Test: qHTS assay to identify small molecule agonists of the NFkB signaling pathway (AID 1159509)
Conditions: NFkB-bla ME-180 cells, beta-lactamase FRET ratio, 5 h; series mostly up to 61 µM
How it was run: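 Beta-lactamase reporter assay run in quantitative high-throughput format on an NF-kB-responsive ME-180 line, with 5 hr compound treatment and a FRET-based blue/green fluorescence readout.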

Compound | Potency
O=C(OC(=O)c1ccccc1)c1ccccc1 | inactive
O=c1c(O)c(-c2ccc(O)cc2)oc2cc(O)cc(O)c12 | inactive
CS(=O)(=O)c1ccc(-c2cn3ccccc3n2)cc1 | inactive
CCCCCCCC/C=C\CCCCCCCCCCCC(=O)O | inactive
CCCCC(CC)CN (stereo not given) | inactive
C[C@@H](O[C@H]1OCCN(Cc2n[nH]c(=O)[nH]2)[C@H]1c1ccc(F)cc1)c1cc(C(F)(F)F)cc(C(F)(F)F)c1 | inactive
c1ccc2c(c1)CCc1ccccc1N2 | inactive
CC(C)c1nc(CN(C)C(=O)N[C@H](C(=O)N[C@@H](Cc2ccccc2)C[C@H](O)[C@H](Cc2ccccc2)NC(=O)OCc2cncs2)C(C)C)cs1 | inactive
C(=C\c1ccccc1)/c1ccccc1 | inactive
C=C/C(C)=C/C/C=C(\C)CCC=C(C)C | inactive
Cc1ccc(Cl)c(Nc2ccccc2C(=O)O)c1Cl | inactive
CC(C)Nc1cccnc1N1CCN(C(=O)c2cc3cc(NS(C)(=O)=O)ccc3[nH]2)CC1 | inactive
O=C(O)c1cccc(-c2noc(-c3ccccc3F)n2)c1 | inactive
CCOC(=O)c1ccc(O)c(O)c1 | inactive
CC1=C(Br)C(=O)C(Br)=C/C1=C(/c1ccccc1S(=O)(=O)O)c1cc(Br)c(O)c(Br)c1C | inactive
CC(C)=CCC/C(C)=C/CC/C(C)=C/CCC(=O)OC/C=C(\C)CCC=C(C)C | inactive
Cc1cc(C)cc(N)c1 | inactive
C[C@@H]1CC(=O)NN=C1c1ccc(NN=C(C#N)C#N)cc1 | inactive
C=Cc1ccc(S(=O)(=O)O)cc1 | inactive
Cc1ccc2c(Br)cc(Br)c(O)c2n1 | inactive

Compound | Potency
CC(C)=CCC/C(C)=C/CC/C(C)=C/C(=O)OCC(=O)[C@@]1(O)CC[C@H]2[C@@H]3CCC4=CC(=O)C=C[C@]4(C)[C@H]3[C@@H](O)C[C@@]21C | inactive
C[C@@H](CN(C)C)CN1c2ccccc2Sc2ccccc21 | inactive
CC(CCC(=O)O)C(=O)O (stereo not given) | inactive
CC/C=C1/OC(=O)c2ccccc21 | inactive
CCC(C)COC(C)=O (stereo not given) | inactive
CCOC(=O)c1ccc(C#Cc2ccc3c(c2)C(C)(C)CCS3)nc1 | inactive
CC1(CN2CCC(n3c(=O)[nH]c4ccccc43)CC2)OCc2ccccc2-n2cccc21 (stereo not given) | inactive
CC[N+](CC)(CCNC(=O)C(=O)NCC[N+](CC)(CC)Cc1ccccc1Cl)Cc1ccccc1Cl | inactive
O=C1NC(=O)c2cc([N+](=O)[O-])ccc21 | inactive
CCC1CO1 (stereo not given) | inactive
C=CC(=O)[O-].C=CC(=O)[O-].[Zn+2] | inactive
CCCCCCC(C)(C)C(=O)O | inactive
C=C(C)C(=O)OCCCCCCCCCCCCC | inactive
Cc1cccc(O)c1N | inactive
CCCCCC#CC(=O)OC | inactive
CC[C@]1(O)C[C@H]2CN(CCc3c([nH]c4ccccc34)[C@@](C(=O)OC)(c3cc4c(cc3OC)N(C=O)[C@H]3[C@@](O)(C(=O)OC)[C@H](OC(C)=O)[C@]5(CC)C=CCN6CC[C@]43[C@@H]65)C2)C1 | inactive
CNC(=O)c1cnn(-c2nc(N)c3ncn([C@@H]4O[C@H](CO)[C@@H](O)[C@H]4O)c3n2)c1 | inactive
CCCCOc1ccc(OCCCN2CCOCC2)cc1 | inactive
C1COC1 | inactive
CC(=O)NC1(c2cccc(F)c2)CCN(CC[C@@]2(c3ccc(Cl)c(Cl)c3)CN(c3ccccc3)C(=O)CO2)CC1 | inactive
